FBW7 act – human FBW7 E3 ligase activation, primary screen; 650,000 compounds, 0.13% hits; normalized activity (activation), % at 26.1 µM; AlphaScreen FBW7–phospho-cyclin E peptide binding, activator screen; Q969H0; in the data active means normalized activity above about 1.9%;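 further: purified mutant Fbw7 with reduced substrate affinity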
MITF primary – human MITF inhibition, primary screen; O75030; AlphaScreen MITF homodimerization, bead proximity signal; inhibition, % at 2.6 µM; 650,000 compounds, 0.91% hits; in the data active means inhibition above about 50%
Target sequence (O75030 whole entry, looked up): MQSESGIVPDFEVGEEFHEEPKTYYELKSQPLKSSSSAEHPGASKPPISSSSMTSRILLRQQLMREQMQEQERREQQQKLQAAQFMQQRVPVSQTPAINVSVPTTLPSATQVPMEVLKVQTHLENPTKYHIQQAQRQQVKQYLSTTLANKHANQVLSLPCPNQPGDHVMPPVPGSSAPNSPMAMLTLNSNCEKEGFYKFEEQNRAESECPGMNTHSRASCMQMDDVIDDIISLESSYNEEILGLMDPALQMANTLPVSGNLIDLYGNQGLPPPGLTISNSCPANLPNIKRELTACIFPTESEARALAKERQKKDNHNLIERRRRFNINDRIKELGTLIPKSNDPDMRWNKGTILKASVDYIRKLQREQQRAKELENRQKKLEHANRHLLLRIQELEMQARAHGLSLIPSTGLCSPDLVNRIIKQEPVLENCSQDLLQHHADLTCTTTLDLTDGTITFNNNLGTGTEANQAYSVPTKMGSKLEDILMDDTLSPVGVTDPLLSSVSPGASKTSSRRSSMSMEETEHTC
GPR151 ag – activators of human GPR151; PathHunter beta-arrestin GPR151 cells, luminescence; Q8TDV0; 650,000 compounds, 1% hits; activation, % at 11.2 µM; in the data active means activation above about 4.9%
TEAD-YAP block – TEAD-YAP interaction inhibition; HEK-TIYL cells, TEAD-Gal4/YAP UAS-luciferase luminescence; inhibition, % at 9.12 µM; 640,000 compounds, 1.4% hits; AID 1259422; in the data active means inhibition above about 32%
MITF inh conf – human MITF inhibition, confirmation; shares compounds with MITF primary; AlphaScreen MITF homodimerization, biotin/His-MITF beads; inhibition, % at 2.6 µM; 4,700 compounds, 16% hits; AID 1259372;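 active means inhibition above a cutoff derived from the DMSO control wells, cut at about 28% in these data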;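 further: inhibitors lower the bead chemiluminescence by keeping MITF from dimerizing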
AS interf DR – optically interferes with AlphaScreen signal in dose response; AlphaScreen optical interference counterscreen, cell-free; AID 1259373; 480 compounds, 6% hits; IC50, µM; shares compounds with MITF primary; call rule not given here
AlphaScreen intf2 – optically interferes with AlphaScreen signal | shares compounds with MITF primary | AID 1259376 | inhibition, % at 2.6 µM | 4,700 compounds, 7.6% hits | LysRS AlphaScreen counterscreen, signal interference, triplicate;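 active means inhibition above a cutoff derived from the DMSO control wells, cut at about 30% in these data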
A number is an active result; - = inactive; . = no result shown; ! = not active in a repeat. This is a sample that favours compounds with a hit; in the whole collection about 3.4% have one here.

SMILES	FBW7 act	MITF primary	GPR151 ag	TEAD-YAP block	MITF inh conf	AlphaScreen intf2	others
COc1cccc(-c2ncc3ccccn23)c1	-	68.2	-	-	-	32.4
COC(=O)c1ccc(OCCCCN2CC(C)OC(C)C2)cc1 (stereo unspecified)	-	54	-	-	-	-
O=[N+]([O-])c1cc(C(F)(F)F)ccc1NCCOc1cccc2cccnc12	-	-	-	-	.	.
O=C(O)c1cc2ncc(-c3n[nH]c(-c4cnc5cc(C(=O)O)nn5c4)c3[N+](=O)[O-])cn2n1	-	68.4	-	-	57.7	-	AS interf DR=-
CC(C)NC(=O)C1CCN(Cc2ccccc2Cl)CC1	-	54	-	-	-	-
Cc1ccc2nc(-c3ccccc3)cc(C(=O)N3CCC(C(N)=O)CC3)c2c1	-	-	-	-	.	.
N[C@H](Cc1cccc(C(F)(F)F)c1)c1nc2ccc(-c3cn[nH]c3)cc2c(=O)[nH]1	-	-	-	-	.	.
Clc1c(OCCN2CCOCC2)ccc2ccccc12	-	-	-	-	.	.
CN(CCc1ccccn1)Cc1ccncc1	-	82.6	-	-	-	-
COc1cc2c(cc1CN1CCN(C(=O)c3cc(OC)c(OC)c(OC)c3)CC1)OCO2	-	53	-	-	-	-
O=C(O)c1cc(-c2ccco2)nc2ccc(Br)cc12	-	58.0	-	-	-	-
CC1C/C(=N\NC(=O)c2ccccc2)CC(C)(C)C1 (stereo unspecified)	-	-	-	-	.	.
CC1=C(NCCc2ccccc2)CCC1=O	-	61	-	-	-	-
CC1CCN(C2CCN(Cc3ccccc3F)CC2)CC1	-	64	-	-	-	-
Ic1ccc(OCCCCN2CCNCC2)cc1	-	-	-	-	.	.
Cc1cc(NC(=O)Cn2nnc(-c3ccccc3NS(=O)(=O)c3ccccc3)n2)no1	-	-	-	-	.	.
CCN1CCN(CCC(=O)Nc2ccc3c(c2)OCCO3)CC1	-	104	-	-	-	-
Cn1nc(Oc2ccc(-c3ccccc3)cc2)c(=O)n(C)c1=O	-	80	-	-	-	-
CC1=NN(c2ccc(Br)cc2)C(=O)/C1=C\c1ccc(-c2c(Br)cc([N+](=O)[O-])cc2Br)o1	-	-	-	-	.	.
COc1cccc(OC)c1OCCCCN1CCCC1	-	52.5	-	-	-	-
NC(=O)COC(=O)/C(=C/c1ccco1)n1nnnc1-c1ccccc1	-	-	-	-	.	.
O=C(Nc1ccc(F)c(F)c1)c1ccc(C(=O)Nc2ccc(F)c(F)c2)cc1	-	-	-	-	.	.
COc1cc(-c2nc(C(N)=O)c3[nH]c(=O)n(-c4ccc(C)cc4)c3n2)cc(OC)c1OC	-	-	-	-	.	.
Cc1ccccc1CN1CCC(N2CCN(CCO)CC2)CC1	-	59	-	-	-	-
CCOC(=O)c1ccc(-n2c(=S)sc3c2nc(SCC(=O)NCc2ccccc2)n2c4ccccc4nc32)cc1	-	59.9	-	-	-	-
SMILES	FBW7 act	MITF primary	GPR151 ag	TEAD-YAP block	MITF inh conf	AlphaScreen intf2	others
O=S(=O)(c1cccc(Cl)c1)N1CCC(c2nc3ccccc3[nH]2)CC1	-	-	-	-	.	.
COC(=O)c1ccc(CN2CCC(Cn3cnc4ccccc43)CC2)cc1	-	82	-	-	-	-
Nc1nnnn1/N=C/C=C/c1cccc([N+](=O)[O-])c1	-	-	-	-	.	.
CCN(CC)CCn1c(=S)[nH]c2cc(C(=O)NC3CCCCCC3)ccc2c1=O	-	-	-	-	.	.
COc1cccc(-n2c(-c3ccc(F)cc3)n[nH]c2=S)c1	-	-	-	-	.	.
CCOc1ccc2nc(N=C(NC(=O)CC)NC(=O)CC)nc(C)c2c1	-	110.0	-	-	-	-
CCCc1nc(SCC(=O)NC(C)(C)C)c2ccccc2n1	-	53	-	-	-	-
c1ccc(-c2ccc(OCCN3CCNCC3)cc2)cc1	-	56	-	-	-	-
C=CC[C@@H]1/C=C(\C)C[C@H](C)C[C@H](OC)[C@H]2O[C@@](O)(C(=O)C(=O)N3CCCC[C@H]3C(=O)O[C@H](/C(C)=C/[C@@H]3CC[C@@H](O)[C@H](OC)C3)[C@H](C)[C@@H](O)CC1=O)[C@H](C)C[C@@H]2OC	-	111.3!	-	-	122.2	100.2
CCc1c(C)nc2sc(C(=O)c3ccc(Br)cc3)c(N)c2c1C	-	-	-	-	.	.
Cc1cc(C)n(/N=C/c2cccc([N+](=O)[O-])c2)c(=O)c1C#N	-	-	-	-	.	.
c1ccc2sc(N3CCN(c4nc5cc6c(cc5s4)OCCO6)CC3)nc2c1	-	-	-	-	.	.
CCc1nnc(NC(=O)c2ccccc2[N+](=O)[O-])s1	-	-	-	-	.	.
Cc1cccc(C(=O)Nc2c3c(nn2-c2ccc(F)cc2)CSC3)c1	-	53	-	-	35	-	AS interf DR=-
O=C(Nc1nc2c(s1)COc1ccccc1-2)C1CCCN1S(=O)(=O)c1ccc(Cl)cc1 (stereo unspecified)	-	52	-	-	-	-
COc1ccc(CN2CCc3nnc(CNC(C)=O)n3CC2)c(OC)c1	-	-	-	-	.	.
O=C(NCc1ccncc1)c1ccc(OC2CCN(C3CCOCC3)CC2)cc1	-	-	-	-	.	.
O=C1C2C(C(=O)N1c1ccc(F)cc1)N1CCCN1C2c1ccc(F)cc1 (stereo unspecified)	-	-	-	-	.	.
c1cncc(CCNc2ccc3ncc(-c4ccc5ccccc5c4)n3n2)c1	-	-	-	-	.	.
N#Cc1ccccc1S(=O)(=O)N1CCN(CC(O)c2ccccc2)CC1 (stereo unspecified)	-	58	-	-	-	-
CN(C)CCCNC(=O)c1cccc(CN(C(=O)c2nc3ccc(-c4cn[nH]c4)cc3s2)C2CC2)c1	-	60	-	-	50	-	AS interf DR=-
CCCNC(=O)CCn1nc(-c2ccc(C)cc2)c2ccccc2c1=O	-	-	-	-	.	.
CC(C)n1c(=O)c2oc3ccccc3c2n(CC(=O)Nc2ccccc2)c1=O	-	-	-	-	.	.
Cc1ccc(CN(Cc2ccccn2)C(=S)Nc2ccc(Oc3ccccc3)cc2)cc1	-	-	-	-	.	.
COc1cc(OC)c(OC)cc1CN1CCN(Cc2ccco2)CC1	-	81.1	-	-	-	-
SMILES	FBW7 act	MITF primary	GPR151 ag	TEAD-YAP block	MITF inh conf	AlphaScreen intf2	others
Nc1c(C(=O)N2CCOCC2)sc2nc3c(cc12)CCCC3	-	-	-	-	.	.
COc1cc(OC)cc(-c2ncc3ccccn23)c1	-	66.7	-	-	-	-
OC1(C(F)(F)F)CC(c2ccccc2)=NO1 (stereo unspecified)	-	-	-	-	.	.
Cc1cc(C(N)=O)c(C)n1CCCn1ccnc1	-	76.2	-	-	-	-
O=C(CN(CCc1ccccc1)S(=O)(=O)c1ccc(Br)cc1)NCc1ccncc1	-	-	-	-	.	.
CN(C)c1ccc(O)c2c1C[C@H]1C[C@H]3[C@H](N(C)C)C(=O)C(C(N)=O)=C(O)[C@@]3(O)C(=O)C1=C2O	-	73.1!	-	-	64.4	-	AS interf DR=-
Cc1cc([N+](=O)[O-])nn1CC(=O)Nc1cccc(O)c1	-	-	-	-	.	.
COc1cc(Nc2nc(NCCN(C(C)C)C(C)C)c3ncn(-c4ccsc4)c3n2)cc(OC)c1OC	-	-	-	-	.	.
O=c1cc(-c2ccccc2)[nH]n1-c1nc2ccccc2[nH]1	-	-	-	-	.	.
CN(CCc1ccccn1)Cc1ccc([N+](=O)[O-])cc1	-	74.7	-	-	-	-

Screening results: PubChem BioAssay, The Scripps Research Institute Molecular Screening Center
